An excerpt weighted towards active compounds, which were near 3.8% of everything screened.
TrxR1 substrate: qHTS Assay for Substrates of Mammalian Selenoprotein Thioredoxin Reductase 1 (TrxR1): qHTS; Thioredoxin reductase 1, cytoplasmic (Rattus norvegicus), O89049; Potency, µM (series often up to 114 µM), for the others: at the top dose activity change, negative = substrate turnover; purified TrxR1 substrate turnover, NADPH consumption readout; actives 0.01% (n = 390,000); note: % is set by controls: 0 for no effect and ±100 for the full control effect; nearly all actives have a fitted effect of over 50% in size
Target sequence (O89049 whole entry, looked up): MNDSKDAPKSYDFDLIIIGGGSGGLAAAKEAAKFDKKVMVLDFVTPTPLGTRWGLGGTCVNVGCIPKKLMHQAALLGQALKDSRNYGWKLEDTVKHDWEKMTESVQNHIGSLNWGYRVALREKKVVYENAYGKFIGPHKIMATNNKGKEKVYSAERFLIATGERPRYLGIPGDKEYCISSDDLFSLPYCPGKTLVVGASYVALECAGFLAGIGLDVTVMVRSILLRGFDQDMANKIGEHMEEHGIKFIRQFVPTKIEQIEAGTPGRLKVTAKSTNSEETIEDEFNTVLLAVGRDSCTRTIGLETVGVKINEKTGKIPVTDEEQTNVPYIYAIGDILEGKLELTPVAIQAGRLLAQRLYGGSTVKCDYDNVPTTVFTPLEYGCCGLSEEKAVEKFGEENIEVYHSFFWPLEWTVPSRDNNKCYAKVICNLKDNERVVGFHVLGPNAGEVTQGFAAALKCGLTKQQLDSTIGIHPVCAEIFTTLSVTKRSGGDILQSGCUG
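Rat TrxR1, dispensed at 90 nM, was prereduced with 400 uM NADPH (final) for 5 min at ~22 deg C, then incubated with compound 15 min before 400 uM selenite. A first-read NADPH fluorescence drop versus no-compound background flagged substrates.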
Sfp inh: qHTS Assay for Inhibitors of Bacillus subtilis Sfp phosphopantetheinyl transferase (PPTase) | 4'-phosphopantetheinyl transferase ffp (Bacillus subtilis), Q9F4F7 | Biochemical Sfp PPTase activity, qHTS | Potency, µM, inactives show largest response in the series, negative = inhibition, actives largely listed as inhibitors | actives 3.5% (n = 310,000) | AID 1490, 2009;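 note: the enzyme is Sfp with the accession as filed and its product quenches rhodamine fluorescence; 0% = enzyme reaction without inhibitor and -100% = no enzyme wells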
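Fluorescence-quenching assay with 15 nM Sfp, 5 uM rhodamine-CoA and 12.5 uM BHQ-2-labelled ybbR peptide in pH 7.6 Hepes/MgCl2 buffer. Enzyme was pre-incubated with compound for 15 min at room temperature. Rate was taken from the 30-min fluorescence change (525/598 nm).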
GLS inhibitor: qHTS for Inhibitors of Glutaminase (GLS) | GLS enzymatic activity, qHTS titration | actives 0.21% (n = 410,000) | Potency, µM (highest dose often 45.5 µM), inactives show top-dose activity change, negative = inhibition, hits mostly inhibitors; note: % is set by controls: 0 for no effect and ±100 for the full control effect
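hKGA in 45 mM KH2PO4 (pH 8.2), 0.02% Tween-20 with compound, then 1mM L-Glutamine (stock as added) plus glutamate oxidase/HRP/Amplex red coupling mix. Fluorescence read initially and after 30 min at RT; signal change reflects glutamate formation.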
TrxR1 inh: qHTS Assay for Inhibitors of Mammalian Selenoprotein Thioredoxin Reductase 1 (TrxR1): qHTS | Thioredoxin reductase 1, cytoplasmic (Rattus norvegicus), O89049 | recombinant rTrxR1, NADPH fluorescence consumption, selenite substrate | Potency, µM (doses to about 114 µM), for inactives: at the top dose activity change, negative = inhibition, usual class: inhibitors | actives 1% (n = 390,000) | AID 588453, 2011; note: % is set by controls: 0 for no effect and ±100 for the full control effect; nearly all actives have a fitted effect of over 65% in size
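Rat TrxR1 (90 nM in the dispensed reagent) was pre-reduced with 400 uM NADPH for 5 min at room temperature, then incubated with compound for 15 min. After 400 uM selenite was added, NADPH fluorescence (Ex 340/Em 450 nm) was followed for 8 min.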
KAT2A inh: qHTS Assay for Inhibitors of GCN5L2; Histone acetyltransferase KAT2A (Homo sapiens), Q92830; GCN5L2 HAT assay, ThioGlo1 CoA-SH fluorescence; Potency, µM (titrated, usually from 58.9 µM), for inactives: top-dose activity change, negative = inhibition, usual class: inhibitors; actives 0.21% (n = 390,000); AID 504327, 2011; note: % is set by controls: 0 for no effect and ±100 for the full control effect
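qHTS, 1536-well. 20nM enzyme, pH 7.5 HEPES/EDTA/Tween-20 buffer; 15 min compound preinc., RT. Start: 75uM H3(1-25), 70uM AcCoA, 50uM ThioGlo1. Read Ex340/Em540 at t=0 (autofluorescence flag) and t=20 min.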
VDR inhibitor: Inhibitors of the vitamin D receptor (VDR): qHTS. actives 0.93% (n = 400,000). VDR-SRC2-3 peptide fluorescence polarization, 2 h. AID 504847, 2011. Potency, µM, for inactives: max response, negative = inhibition, usual class: inhibitors; note: % is set by controls: 0 for no effect and ±100 for the full control effect
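Fluorescence polarization assay of small-molecule disruption of VDR binding to coregulator peptide SRC2-3. Compounds and controls pin-transferred, then read after 2 h incubation at ambient room temperature.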
VDR inh confirm: qHTS for Inhibitors of the vitamin D receptor (VDR): Hit Validation in Primary Screen; VDR-coactivator inhibition assay, qHTS confirmation; actives 89% (n = 840); shares compounds with VDR inhibitor; Potency, µM, most hits filed as inhibitors
VDR FP fluor: qHTS for Inhibitors of the vitamin D receptor (VDR): Hit Validation using a Fluorescein Assay; actives 48% (n = 840); Potency, µM (titrated, usually from 57.1 µM), for inactives: top-dose activity change, negative = inhibition, usual class: inhibitors; shares compounds with VDR inhibitor; VDR-coactivator binding, fluorescein fluorescence polarization
VDR bla reporter: qHTS for Inhibitors of the vitamin D receptor (VDR): Hit Validation using a Beta-Lactamase Assay; AID 602202, 2012; Potency, µM (doses to about 46.1 µM), for inactives: at the top dose activity change, negative = inhibition, actives largely listed as inhibitors; shares compounds with VDR inhibitor; VDR beta-lactamase reporter cells, FRET ratio; cells co-treated with VDR agonist LG190178; actives 23% (n = 840); note: % is set by controls: 0 for no effect and ±100 for the full control effect
VDR cytotox: qHTS for Inhibitors of the vitamin D receptor (VDR): Hit Validation using a Cytotoxicity Assay. shares compounds with VDR inhibitor. AID 602204, 2012. Potency, µM (doses to about 48.3 µM), for inactives: top-dose activity change, negative = cytotoxicity, usual class: cytotoxic. actives 18% (n = 840). cytotoxicity counter-screen, cell viability, qHTS;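 note: plate controls were DMSO for no effect and high-concentration cycloheximide for full effect; nearly all actives have a fitted effect of over 75% in size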
The depositor's hits bear a star; ? = inconclusive; / = no result shown; [ ] = remark or other dose. Calls come from the whole dose curve; as a rule, active = well fitted curve in the direction sought with a large enough effect; inconclusive = small, poorly fitted or top-dose-only effect, or another doubt; inactive = no such curve, though single readings can be large; an effect the other way counts as inactive or inconclusive. Potency is the fitted concentration of half-maximal effect.

SMILES | TrxR1 substrate | Sfp inh | GLS inhibitor | TrxR1 inh | KAT2A inh | VDR inhibitor | VDR inh confirm | VDR FP fluor | VDR bla reporter | VDR cytotox
O=C(CSc1ccccn1)Nc1nc2ccccc2s1 | -1% | 16% | -10% | -9% | -2% | 3% | / | / | / | /
CCOC(=O)c1sc(NC(=O)c2ccncc2)c(C#N)c1C | -16% | ? | -2% | ? | ? | 45µM* | 3.8* | ? | 5% | ?
CCOC(=O)CCCCC(=O)c1[nH]c(=O)[nH]c1CSc1nc(C)cc(C)n1 | -2%[57.1 µM] | -19% | 7% | 5%[57.1 µM] | 4% | 4% | / | / | / | /
CCN(CC)c1ccc(N=Cc2ccc([N+](=O)[O-])o2)cc1 | 6% | 28µM* | 32% | 3.2µM* | 1% | ? | 7.9* | 2% | 3% | -8%
Clc1ccc(Cl)c(OCCCCNCc2ccccc2)c1 | -13% | -22% | 2% | -30% | -3% | 5% | / | / | / | /
CCN1CCN(C(c2ccc(C(F)(F)F)cc2)c2ccc3cccnc3c2O)CC1 (stereo not drawn) | 6%[57.1 µM] | -23% | -13% | 3.5µM* | 2% | 25µM* | ? | 10µM* | 8% | -5%
C[n+]1ccc(CO)cc1 | 7% | / | / | 24% | / | / | / | / | / | /
COc1cc(/C=C2\C(=O)N(c3ccc(S(N)(=O)=O)cc3)N=C2C)ccc1OC(=O)c1ccco1 | -1% | ? | -13% | -33% | -23% | ? | 10* | 3.5µM* | -11% | -18%
CC(=O)Oc1oc(-c2ccccc2)nc1C=Nc1ccccc1 | -13% | -17% | ? | 40µM* | 1% | 40µM* | 11* | 13µM* | 18% | -23%
Cc1cc(C)c(S(=O)(=O)Nc2cc(SCC(=O)O)c(O)c3ccccc23)cc1C | -11% | 8.9µM* | 16% | ? | 17% | 22µM* | 5.3* | 11µM* | 0% | ?
CCOC(=O)c1cc(C#N)c(SC)nc1C | 6%[2.29 µM] | 17% | -11% | 9%[57.1 µM] | -1% | 8% | / | / | / | /
COC(=O)c1ccc(NC(=O)c2nc(S(=O)(=O)Cc3cccc(C)c3)ncc2Cl)cc1 | -2% | ? | ? | 20µM* | -25% | 20µM* | 6* | ? | 15µM* | 12µM*
Cc1ccc(S(=O)(=O)N2CCN(C)CC2)c2nsnc12 | -8% | 10% | 6% | -9% | -13% | 8% | / | / | / | /
CCOc1cc(/C=C\[N+](=O)[O-])ccc1OCC(=O)N1CCOCC1 | 8%[57.1 µM] | 40µM* | -14% | 8.9µM* | 2% | 28µM* | 27* | ? | ? | ?
Cc1ccccc1Nc1nc(-c2sc(NC(=O)c3cccc(Cl)c3)nc2C)cs1 | / | -7% | / | / | -1% | / | / | / | / | /
Oc1ccc(C(=S)N2CCN(c3cccc(Cl)c3)CC2)cc1 | 0%[57.1 µM] | 16µM* | 14% | ? | -10% | ? | ? | ? | -23% | 4%
Cc1ccc(NC(=O)c2nc(S(=O)(=O)Cc3ccccc3F)ncc2Cl)cc1C | -6% | / | / | 3.2µM* | / | / | 3.2* | 3.2µM* | 9.2µM* | 15µM*
COC(CNC(=O)c1ccc2c3c(onc13)-c1ccccc1C2=O)OC | -7% | 18µM* | 9% | ? | -11% | 40µM* | 3.8* | ? | ? | ?
COc1ccc(/C=C2/C(=O)ON=C2c2ccccc2)cc1OC | 7% | 35µM* | 32% | 32µM* | -12% | 40µM* | 21* | ? | -3% | -7%
O=C(Nc1ccc2c(c1)OCCO2)C1CCN(S(=O)(=O)c2ccc3c(c2)OCCO3)CC1 | -1% | 6% | -5% | 8% | -15% | 10% | / | / | / | /
O=C(NNc1nc2c(F)cccc2s1)c1cc(=O)c2ccccc2o1 | -11% | -15% | 1% | -6% | -19% | ? | / | / | / | /
Cn1cnc([N+](=O)[O-])c1Nc1cccc(O)c1 | -12% | 3% | 22% | -22% | -2% | 8% | / | / | / | /
CCOC(=O)c1ccc(NC(=O)c2nc(S(=O)(=O)Cc3ccccc3)ncc2Cl)cc1 | 6% | ? | ? | 6.3µM* | -6% | 32µM* | 13* | ? | 15µM* | 13µM*
O=C(/C=C/c1cccnc1)c1ccc(F)c(F)c1 | 1% | 63µM* | 4% | ? | -4% | 45µM* | ? | 8.9µM* | ? | ?
O=C(CN1C(=O)c2ccccc2C1=O)NC1CCS(=O)(=O)C1 (stereo not drawn) | / | / | -3% | / | / | / | / | / | / | /
COc1ccc(-n2nc3c(c2NC(=O)COc2ccccc2)CS(=O)(=O)C3)cc1 | 0% | 21% | 5% | 15% | -5% | -16% | / | / | / | /
NC(=O)c1c(N)sc2c1CCCCC2 | -1% | 22µM* | -6% | -22% | -24% | 79µM* | 18* | 14µM* | -1% | -8%
